Source: the supplement of paper PMC11417369
± gives the standard deviation of the averaged measurements. The full ranking holds about 25,000 sequences; the median of “ln(normalized median fluorescence intensity)” is about 7.9, and the highest 2% start at about 11. Many of the other results were omitted from the sample, so the highest values are more common in it than they were.

tested on: PfAP2-I AP2 domain 3 (GST-tagged); assay: gcPBM binding intensity (ln(normalized median fluorescence intensity)); higher = stronger DNA binding
Procedure, shortened: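 The binding buffer was 1× PBS containing 1% milk, 0.2 mg/ml BSA, 0.5% salmon testes DNA and 0.03% Triton X-100. In it, GST-tagged P. falciparum DNA-binding domains expressed in E. coli were applied for 1 h to an Agilent 4 × 180k array of primer-extended double-stranded 36-bp intergenic genomic probes plus negative controls. Binding intensity, read with Alexa488 anti-GST antibody and a 488 nm scan, is the highest Masliner-normalised natural-log median intensity across replicate spots of either probe orientation.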

Sequence | gcPBM binding intensity (ln)
ATTGTGCACTTATATGCACACATTTTAGTTTTTTTT [CACACA_site2028] | 11.4 ± 0.69
TTATACCTATATTTAACACACATTTGATAAAGTGCC [CACACA_site6732] | 7.76 ± 0.61
TGAAATAAATAATGCACACTCTACAGATATACGTAT [CACACA_site5270] | 11.1 ± 0.66
TATATATGTGTATAGAGTACACGTTTTTTTTAATAT [XGTACX_site3128] | 7.71 ± 0.38
TTTCTAGTTACAAGAGTGCATAATATATAAAAATAA [GTGCAC_site9874] | 10.9 ± 0.56
TAATTTCTTAGGTATTGTACAAATATTATATGATAT [XGTACX_site256] | 7.55 ± 0.59
AAAAATGGAATTATCTGTACATATATAGTTTTTAAA [XGTACX_site5580] | 7.44 ± 0.33
AGATAAAATATATATGCACACACATATATATTTCAT [CACACA_site9183] | 9.255 ± 0.007
TTATTAAAAATGGTATGTACGCACATAATATATATA [XGTACX_site3230] | 8.56 ± 0.51
TTAAAGCACCCATGCACACACACAAAGGAAAAGAAA [CACACA_site233] | 11.1 ± 0.93
TTAAACTTGTTTTGGATGCACTATATAATTCATTTT [GTGCAC_site9549] | 9.45 ± 0.15
ATAAATTTTTAAACAGCACACATAAATATAATATAT [CACACA_site8691] | 8.28 ± 0.4
AAATAAAAAGGGTGCACACAAAAATATATATATATA [CACACA_site1728] | 11 ± 0.84
TATTTTATTTGTATATTCATTTGTATAATATAAATA [TGCATGCA_negctrl_site267] | 7.37 ± 0.55
ATGTGAAAATAAGACACACTCAAAAGGTTTATATTA [CACACA_site4595] | 7.67 ± 0.43
AAATATAATTAATGATGTACACTTATAGATATTGAT [XGTACX_site8435] | 8.09 ± 0.24
ATATATATATATATGGTGCATGAAAATTTACTTTGA | 10.11 ± 0.085
ACATAATATACTATTGTGCACATATATATATATATA [GTGCAC_site9761] | 10.88 ± 0.085
TATGTATATATTTACGCATGCTACTCTATTTTGAGA [TGCATGCA_site990] | 7.64 ± 0.48
TATATATATTTTTGTGTGCACTATAATATGAAAATA | 11.4 ± 0.45

Sequence | gcPBM binding intensity (ln)
TTTTTCTTTTTTTGTTGTACATTTTGTAATATTTAC [XGTACX_site4102] | 7.9 ± 0.59
ATTATGCACCAACACACACACACACCCCTAAAAAAT [CACACA_site2568] | 11.4 ± 0.79
ATTAGTATAATGTAACTTAGTTAATAGTGCTAATAT [CACACA_negctrl_site764] | 9.54 ± 0.4
TTTTTAATTCAAAAAATAATATATTATATTTCAAAT [CACACA_negctrl_site737] | 7.38 ± 0.48
AAAAAAAAAAGACACACACACACATACACATACATA [CACACA_site7362] | 7.96 ± 0.29
TAGAACAAATAAAACACACACATATATATATATATG [CACACA_site2768] | 8.06 ± 0.41
TATATAATAAGAAAATATGTGCGTAGTTCAGCAAAA [XGTACX_negctrl_site304] | 8.26 ± 0.74
AAAAAAATTAAATCAAGTACTCATTCTTAAATTATA [XGTACX_site1274] | 7.32 ± 0.49
TTTTATGCATGTGAAGTGCAAAATAAAAAATAAAAT [GTGCAC_site9612] | 10.8 ± 0.4
TATATATGTATGTATGTACACACAAAAAATGGAATA [CACACA_site9235] | 8.05 ± 0.45
ATATATTTTTATATAGTGCAAGTAATAAAAAGGAAT | 10.04 ± 0.099
AAATCGTAATATATTTGTACTTATTTGAAAAATCCA [XGTACX_site8141] | 7.76 ± 0.33
ATATAAATATATTGCACACACAATTATTATTATTAT [CACACA_site7147] | 10.1 ± 0.45
TATATCATTATATAAACACACAATATGTTTTTTATA [CACACA_site3781] | 7.42 ± 0.54
ATATATATATATATTTGTACATAATATATATATGCA [XGTACX_site1795] | 9.28 ± 0.48
TATATATATATATATGTGCACTGAAAGAATTATACA [GTGCAC_site9586] | 10.7 ± 0.13
TTTTCAATTAATAATACACACATGTATTTATTATTA [CACACA_site5774] | 7.83 ± 0.34
TTTTTTCAATTTTTTTTAAATAAACCACAAAAAAAA [CACACA_negctrl_site1701] | 7.74 ± 0.49
AATAATATTTATTTTTGTACATATGTGCATTATAAA [XGTACX_site3682] | 11 ± 0.98
TCTATTTTTTATATGGTGCATTGTTCTTATTAATAT [GTGCAC_site9392] | 10.8 ± 0.71

Sequence | gcPBM binding intensity (ln)
ATATGTATGTATTTATTATTGTGCATTGTATTTATA [CACACA_negctrl_site664] | 9.36 ± 0.38
TAATATTTTAATTGTGTGCACATTAATATTATAAAA | 10.1 ± 0.16
TATATTTTTATGTGTGTGCACAAAATAACAAAATAT [GTGCAC_site9596] | 11.1 ± 0.35
ATTATTCATTTATGTAGTACATTTTAATACATTTAA [XGTACX_site3599] | 7.75 ± 0.6
TTGTATGCTTCCCGACTACATTATGCCATAAATGTA [TGCATGCA_negctrl_site136] | 7.92 ± 0.49
AAAATATAATATAATGCACACATAAAAAAAAAAAAA [CACACA_site7989] | 11.1 ± 0.49
TTTTTTTTTAAGCAAAGGAAATCAAAATAAAAATAT [CACACA_negctrl_site719] | 7.92 ± 0.56
CAAAAGGATATGCACACACACACACGGATATTTATA [CACACA_site7099] | 8.985 ± 0.064
AAATATAAGAAAAAGGTGCTTTTTTTTTTTTTTTTT [GTGCAC_site9700] | 9.79
ACAATATGCAAAAAGTGTACACATTCATTTATATAA [XGTACX_site1061] | 8.34 ± 0.32
CTTTTTAAATTAAAATGTACAGAAAAATATTATTAT [XGTACX_site8760] | 7.72 ± 0.69
AATTTAATATAATGCACACATAAAAAAAAATTCAAA [CACACA_site2062] | 11 ± 0.79
TTTACTTTTTTTTCTTGTACTCATACATACTATCAT [XGTACX_site4919] | 7.84 ± 0.83
ATTTATTTGAAGAATTGTACTAAATTATATAGCGGT [XGTACX_site4998] | 7.94 ± 0.49
GTGCAAAATATTTTTACACACAAATTTTTACAACAG [CACACA_site3357] | 9.99 ± 0.63
GTGAAATATGCAAACACACACGAGAAAAATGTATAT [CACACA_site7488] | 8.19 ± 0.91
GTAATTTTTTTCTATACACACATATATATAATATAT [CACACA_site2655] | 8.12 ± 0.58
TTCCAAGAAATAATAGTGCATTATTCATTTTAATAA | 11.5 ± 0.42
